Screening results as filed in PubChem.
Shown are actives, neighbours in structure and some others; about 4% of the full set was active somewhere.
GRP78 ERSR act: ER stress response induction in glioma; U87-MG GRP78 promoter luciferase reporter, 16 h; Potency, µM, without a hit: top-dose activation, hits mostly activators; 0.02% of 420,000 active; active means well fitted activation curve with a large enough effect; inconclusive means small, poorly fitted or top-dose-only effect; inactive means no such curve, though single readings can be large or run the other way; further: potency means the concentration at half of the fitted maximal effect; series mostly up to about 76 µM; % of control where 0% means no effect; nearly all actives have a fitted effect of over 35% in size
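Stably transfected U87-MG glioma cells carrying a GRP78-based luciferase sensor; 16 h compound incubation. Luminescence end-point read 10 min after Bright-Glo addition at room temperature.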
TRHR PAM: TRH receptor (human) allosteric enhancement | P34981 | TRHR cells, fluo-8 calcium fluorescence, EC20 TRH enhancement | enhancement, % at 2 µM | 0.66% of 360,000 active | AID 493056; in the data active means enhancement above about 30%; further: 0% is about no effect
Target sequence (P34981 whole entry, looked up): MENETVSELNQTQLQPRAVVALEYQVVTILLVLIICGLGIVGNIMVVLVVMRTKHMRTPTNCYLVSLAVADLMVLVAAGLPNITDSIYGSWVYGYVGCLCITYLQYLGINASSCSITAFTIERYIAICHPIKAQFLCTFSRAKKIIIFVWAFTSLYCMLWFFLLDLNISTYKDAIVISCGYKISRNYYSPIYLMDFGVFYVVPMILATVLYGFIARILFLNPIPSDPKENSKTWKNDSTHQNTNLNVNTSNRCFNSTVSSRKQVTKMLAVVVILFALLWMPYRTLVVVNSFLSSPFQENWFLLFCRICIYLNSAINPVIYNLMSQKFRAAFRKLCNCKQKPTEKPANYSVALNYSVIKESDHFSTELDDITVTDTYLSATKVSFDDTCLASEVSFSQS
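Enhancer read-out: after compound pinning and an initial kinetic agonist-mode read, an EC20 of TRH (10 nM final) was injected and fluo-8 calcium signal (Ex 480/Em 530) followed at 1 s/cycle for 100 cycles in TRHR-expressing cells.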
D1 PAM: human D1 dopamine receptor positive modulation; 0.036% of 360,000 active; HEK293 TREx D1 cells, calcium flux, dopamine EC20 potentiation; P21728; potentiation, % at 10 µM; in the data active means potentiation above about 30%; further: 0% is about no effect
D1 ag: activates the human D1 dopamine receptor. P21728. HEK293 T-REx D1 cells, calcium flux, agonist mode. activation, % at 2 µM. 1% of 360,000 active; further: 0% is about no effect
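Agonism was scored from calcium flux recorded over 180 s (1 read/s) after pintool compound addition, following a 10-cycle baseline. Cells were inducible force-coupled HEK293 TREx D1, plated overnight at 30 C and loaded with no-wash calcium dye.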
TRHR ag: TRH receptor (human) agonism; TRHR cells, calcium flux fluo-8, FDSS agonist mode; 0.18% of 360,000 active; activation, % at 2 µM; further: 0% is about no effect
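Steps: seed TRHR cells overnight; add fluo-8 no-wash Ca dye, RT 30 min–1.5 h; record 10 s baseline; pin-transfer compounds; monitor fluorescence 1 cycle/s for the agonist window. Calcium increases flag candidate agonists.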
D1 antagonist: blocks dopamine activation of the human D1 receptor. P21728. HEK293 TREx D1 cells, calcium flux, dopamine EC80; stronger effect = lower value. activity change, negative = inhibition, % at 10 µM. 3.2% of 360,000 active. AID 504652; in the data active means activity change below about -30%; further: on the % scale 0 is the no-effect control and ±100 the full control effect
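Allosteric or orthosteric antagonism assessed as attenuation of the calcium response to EC80 dopamine, added 180 s after compound, in induced HEK293 Trex D1 cells loaded with no-wash calcium dye.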
* = called active by the depositor; ? = inconclusive; nt = not tested or not shown. Unless noted, no stated cut-off is given here; in the data, active means activation above about 30%; inactive means the rest.

SMILES | GRP78 ERSR act | TRHR PAM | D1 PAM | D1 ag | TRHR ag | D1 antagonist
O=C(N/N=C/c1c(O)n(CCc2ccc(F)cc2)c(=O)[nH]c1=O)c1ccncc1 | -2% | 4 | 4 | 1 | 0 | 24
CN1CCCCC1Cn1cc(C(=O)c2cc([N+](=O)[O-])ccc2I)c2ccccc21 (stereo not given) | -2% | nt | nt | nt | nt | nt
COC(=O)[C@@]1(Cc2ccc(F)cc2)[C@H]2c3cc(C(=O)N(C)C)[nH]c3C[C@H]2CN1C(=O)c1ccccc1 | -4% | 4 | 0 | 3 | 2 | -33*
O=c1[nH]c(O)c(C=Nc2ccccc2[N+](=O)[O-])c(=O)[nH]1 | nt | 1 | -4 | 6 | 1 | -47*
Cc1ccc(-c2nc(N3CCOCC3)s[n+]2-c2ccccc2)cc1 | 3% | 31* | -2 | 0 | 0 | 2
CCC1(c2ccccc2)C(=O)NC(=O)N(C(=O)c2ccccc2)C1=O (stereo not given) | -1% | nt | nt | nt | nt | nt
CNC(C)Cc1ccccc1Sc1ccc(O)cc1 (stereo not given) | -2% | 1 | -17 | 20 | 1 | -59*
CCOc1cccc(CNC2CN3CCC2CC3)c1 (stereo not given) | -5% | -1 | -7 | 3 | 1 | -51*
Clc1ccc(CNCCc2ccc3c(c2)OCO3)cc1 | -3% | -5 | -10 | 19 | 1 | 2
CC[C@H](OC(C)=O)C(C[C@H](C)NC)(c1ccccc1)c1ccccc1 | -6% | nt | nt | nt | nt | nt
COC(=O)Cn1cc(C(=O)c2ccccc2F)c2ccccc21 | -5% | 5 | -5 | 3 | 1 | -10
CCN1CCN(Cc2ccc(OC(F)(F)F)cc2)CC1 | 0% | 6 | 3 | 5 | -1 | -34*
Cc1c(N)nc([C@@H](CC(N)=O)NC[C@H](N)C(N)=O)nc1C(=O)N[C@H](C(=O)N[C@H](C)[C@H](O)[C@H](C)C(=O)N[C@@H](C(=O)NCCc1nc(-c2nc(C(=O)NCCC[S+](C)C)cs2)cs1)[C@H](C)O)[C@H](O[C@@H]1O[C@@H](CO)[C@@H](O)[C@H](O)[C@@H]1O[C@H]1O[C@H](CO)[C@H](O)[C@H](OC(N)=O)[C@@H]1O)c1cnc[nH]1 | -2% | nt | nt | nt | nt | nt
C[N+]1(CC2COC(c3ccco3)O2)CCCCC1 (stereo not given) | 6% | -1 | -2 | 2 | 4 | -33*
c1ccc(CCN2CCCCC2)cc1 | -3% | nt | nt | nt | nt | nt
CCOC(=O)C1CCCN(c2ccc([N+](=O)[O-])c3nonc23)C1 (stereo not given) | 0% | 33* | 15 | 752* | 248* | -29
COc1ccc(OC)c(NC(=O)Cn2cc(C(=O)c3ccccc3F)c3ccccc32)c1 | -2% | 3 | -4 | 3 | 0 | -33*
Cn1c(=O)n(C)c2cc(CNCCc3ccccc3F)ccc21 | -4% | 3 | 0 | 3 | 1 | -3
CC(C)=CCCC1(C)C=Cc2c(O)c3c(c(CC=C(C)C)c2O1)OC12C(=CC4CC1C(C)(C)OC2(C/C=C(/C)C(=O)O)C4=O)C3=O (stereo not given) | -13% | nt | nt | nt | nt | nt
CCOP(=O)(OCC)C(NS(=O)(=O)c1ccccc1)C(Cl)(Cl)Cl (stereo not given) | -4% | 4 | -1 | 1 | -1 | -33*
OC[C@@H](O)[C@H]1O[C@@H]2OC(C(Cl)(Cl)Cl)O[C@H]2[C@H]1O (stereo not given in full) | -3% | nt | nt | nt | nt | nt
CC(=O)c1cn(Cc2ccccc2F)c2ccccc12 | 0% | 1 | -5 | 17 | -1 | -55*
O=C1NC(=S)N(c2ccccc2)C(=O)/C1=C/c1ccco1 | -5% | -6 | -4 | 2 | 1 | -28
CC12CCC(=O)CC1CCC1C2CCC2(C)C1CCC2(C)O (stereo not given) | -4% | nt | nt | nt | nt | nt
Cc1cc(C=C(C#N)C#N)ccc1N1CCCC1 | 2% | 1 | -5 | 51* | 16 | -6
SMILES | GRP78 ERSR act | TRHR PAM | D1 PAM | D1 ag | TRHR ag | D1 antagonist
COc1ccc2[nH]cc(CCN(C(C)C)C(C)C)c2c1 | -4% | nt | nt | nt | nt | nt
Cc1ccc2c(c1)C1CN(C)CCC1N2C(=O)Nc1cccc(Cl)c1 (stereo not given) | -3% | -3 | -13 | 26 | 3 | -96*
CC(C)CCn1c(N)c(C(=O)OCC2CCCO2)c2nc3ccccc3nc21 (stereo not given) | -12% | -5 | -3 | 0 | 0 | -36*
COc1ccc(N2C(=O)/C(=C/c3ccc(N(C)C)o3)C(=O)NC2=S)cc1 | -3% | -1 | 3 | 35* | 11 | -3
c1ccc(CCN2CCCC2)cc1 | -4% | nt | nt | nt | nt | nt
Cc1ccc(CN2C3CCCC2CC(NC(=O)Nc2cccc(F)c2)C3)cc1 (stereo not given) | -2% | -2 | -6 | 30* | 9 | -42*
CCn1c(O)c(C=Nc2ccc(N3CCOCC3)cc2)c(=O)n(CC)c1=S | -5% | 7 | -4 | 99* | 32* | -4
C[C@@H]1C(=O)O[C@@H]2C[C@]34[C@H]5C[C@@H](C(C)(C)C)[C@@]36[C@@H](OC(=O)[C@@H]6O)O[C@@]4(C(=O)O5)[C@@]12O | -2% | nt | nt | nt | nt | nt
Cc1cc(-c2ccccc2)cc(-c2ccccc2)[n+]1CCc1ccccc1 | -4% | 0 | -12 | -2 | 0 | -43*
